± gives the standard deviation of the averaged measurements. About 6,500 targets were measured; listed, in parts, are those with the largest changes and a random draw of the rest.
Compound: Nc1ncnc2c1ncn2[C@@H]1O[C@H](COP(=O)(O)OP(=O)(O)OP(=O)(O)O)[C@@H](O)[C@H]1O [adenosine triphosphate]
Assay: NP40-soluble protein abundance relative to vehicle (solubility fold change) (ratio); higher = more soluble protein in presence of ATP
Procedure, shortened: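 Crude Jurkat lysate, prepared by Dounce homogenisation, was exposed to eight concentrations from 0.1 to 10 mM for 10 min at room temperature and then 3 min at 37 °C. Solubilisation used 0.8% NP40 with benzonase for 60 min at 4 °C, followed by ultracentrifugation and TMT labelling of the supernatant for LC-MS/MS. After vsn normalisation of intensities, each value is the fold change against the detergent-processed vehicle within each replicate, across three independent experiments.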

UniProt Q12851, sequence (Q12851 whole entry, one chain of several): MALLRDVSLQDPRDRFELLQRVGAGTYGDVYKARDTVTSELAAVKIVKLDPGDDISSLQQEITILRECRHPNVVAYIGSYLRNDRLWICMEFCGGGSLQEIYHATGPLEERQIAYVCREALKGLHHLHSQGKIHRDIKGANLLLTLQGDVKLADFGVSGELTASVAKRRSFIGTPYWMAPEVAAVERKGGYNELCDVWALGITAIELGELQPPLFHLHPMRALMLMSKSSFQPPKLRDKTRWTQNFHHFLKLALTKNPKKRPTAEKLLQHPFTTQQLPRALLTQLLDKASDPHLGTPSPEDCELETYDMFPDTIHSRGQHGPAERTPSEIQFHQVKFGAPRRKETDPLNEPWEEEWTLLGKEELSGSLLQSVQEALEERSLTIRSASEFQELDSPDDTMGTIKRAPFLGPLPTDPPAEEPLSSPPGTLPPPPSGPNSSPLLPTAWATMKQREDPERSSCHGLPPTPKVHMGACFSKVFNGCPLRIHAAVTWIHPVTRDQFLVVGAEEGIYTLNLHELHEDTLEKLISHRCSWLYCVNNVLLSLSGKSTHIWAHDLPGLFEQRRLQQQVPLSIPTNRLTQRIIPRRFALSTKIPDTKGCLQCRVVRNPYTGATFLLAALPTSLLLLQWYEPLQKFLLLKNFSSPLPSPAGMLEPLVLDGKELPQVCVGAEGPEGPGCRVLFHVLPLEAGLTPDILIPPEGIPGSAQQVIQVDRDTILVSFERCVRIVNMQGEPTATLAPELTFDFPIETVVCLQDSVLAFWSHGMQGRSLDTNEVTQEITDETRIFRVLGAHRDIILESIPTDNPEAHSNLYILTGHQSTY
UniProt O14524, sequence (O14524 whole entry): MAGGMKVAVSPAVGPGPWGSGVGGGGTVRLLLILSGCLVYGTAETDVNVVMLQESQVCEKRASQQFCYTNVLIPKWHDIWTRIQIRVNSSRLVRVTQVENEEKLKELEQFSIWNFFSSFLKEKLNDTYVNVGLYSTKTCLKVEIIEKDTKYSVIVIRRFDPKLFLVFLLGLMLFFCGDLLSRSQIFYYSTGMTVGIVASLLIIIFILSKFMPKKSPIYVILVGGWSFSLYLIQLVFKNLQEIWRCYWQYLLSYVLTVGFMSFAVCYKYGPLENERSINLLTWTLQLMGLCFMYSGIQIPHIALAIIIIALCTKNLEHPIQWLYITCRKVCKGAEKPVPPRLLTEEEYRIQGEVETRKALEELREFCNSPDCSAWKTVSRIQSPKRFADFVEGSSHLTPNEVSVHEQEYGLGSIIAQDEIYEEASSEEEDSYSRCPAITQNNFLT
UniProt Q9UI95, sequence (Q9UI95 whole entry, one chain of several): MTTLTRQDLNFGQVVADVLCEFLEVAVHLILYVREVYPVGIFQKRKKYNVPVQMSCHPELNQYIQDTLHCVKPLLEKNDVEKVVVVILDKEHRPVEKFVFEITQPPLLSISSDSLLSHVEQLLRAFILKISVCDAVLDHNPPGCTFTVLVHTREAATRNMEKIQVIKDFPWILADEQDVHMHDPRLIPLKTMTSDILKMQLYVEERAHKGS
UniProt Q8WWI1, sequence (Q8WWI1 whole entry, one chain of several): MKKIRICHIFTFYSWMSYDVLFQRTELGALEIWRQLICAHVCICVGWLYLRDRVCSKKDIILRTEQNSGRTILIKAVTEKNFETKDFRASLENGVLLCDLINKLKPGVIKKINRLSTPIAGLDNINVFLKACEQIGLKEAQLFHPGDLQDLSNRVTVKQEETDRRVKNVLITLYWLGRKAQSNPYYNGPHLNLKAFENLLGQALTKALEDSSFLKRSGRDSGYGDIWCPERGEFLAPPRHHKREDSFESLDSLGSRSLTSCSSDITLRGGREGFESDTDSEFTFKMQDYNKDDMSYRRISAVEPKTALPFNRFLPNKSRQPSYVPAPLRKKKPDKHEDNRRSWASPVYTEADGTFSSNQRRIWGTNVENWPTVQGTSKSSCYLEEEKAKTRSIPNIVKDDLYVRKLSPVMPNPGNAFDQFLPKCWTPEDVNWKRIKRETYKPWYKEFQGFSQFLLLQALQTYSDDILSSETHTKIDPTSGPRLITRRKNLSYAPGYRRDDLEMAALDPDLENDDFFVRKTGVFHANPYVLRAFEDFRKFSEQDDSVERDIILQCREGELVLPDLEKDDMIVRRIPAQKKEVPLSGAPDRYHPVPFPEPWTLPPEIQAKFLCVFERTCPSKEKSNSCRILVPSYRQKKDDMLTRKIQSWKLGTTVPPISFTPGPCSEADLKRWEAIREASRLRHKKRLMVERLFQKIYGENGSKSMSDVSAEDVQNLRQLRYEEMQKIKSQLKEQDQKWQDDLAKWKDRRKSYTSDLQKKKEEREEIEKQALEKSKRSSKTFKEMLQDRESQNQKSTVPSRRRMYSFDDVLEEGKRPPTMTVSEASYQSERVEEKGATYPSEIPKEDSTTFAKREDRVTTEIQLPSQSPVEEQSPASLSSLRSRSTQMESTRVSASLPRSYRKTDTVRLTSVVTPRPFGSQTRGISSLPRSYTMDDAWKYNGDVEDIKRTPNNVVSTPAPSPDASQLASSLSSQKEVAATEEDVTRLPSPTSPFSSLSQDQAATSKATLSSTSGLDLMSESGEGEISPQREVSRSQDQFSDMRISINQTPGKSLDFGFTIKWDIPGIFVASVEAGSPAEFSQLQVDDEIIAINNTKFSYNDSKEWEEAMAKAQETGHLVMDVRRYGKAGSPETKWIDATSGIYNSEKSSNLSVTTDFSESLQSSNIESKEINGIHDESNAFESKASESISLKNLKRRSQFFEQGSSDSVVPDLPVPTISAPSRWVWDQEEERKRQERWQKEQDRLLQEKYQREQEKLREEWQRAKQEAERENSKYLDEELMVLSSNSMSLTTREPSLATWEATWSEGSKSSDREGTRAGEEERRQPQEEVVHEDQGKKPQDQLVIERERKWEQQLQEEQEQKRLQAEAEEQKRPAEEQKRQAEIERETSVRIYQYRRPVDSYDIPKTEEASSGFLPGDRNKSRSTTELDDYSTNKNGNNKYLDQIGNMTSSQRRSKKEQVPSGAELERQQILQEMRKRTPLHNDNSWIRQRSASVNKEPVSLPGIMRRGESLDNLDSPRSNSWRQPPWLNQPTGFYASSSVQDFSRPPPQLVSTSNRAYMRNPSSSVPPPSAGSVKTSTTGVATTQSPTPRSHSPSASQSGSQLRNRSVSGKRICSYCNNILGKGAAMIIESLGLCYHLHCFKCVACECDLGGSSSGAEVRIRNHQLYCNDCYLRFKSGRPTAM
UniProt O43143, sequence (O43143 whole entry): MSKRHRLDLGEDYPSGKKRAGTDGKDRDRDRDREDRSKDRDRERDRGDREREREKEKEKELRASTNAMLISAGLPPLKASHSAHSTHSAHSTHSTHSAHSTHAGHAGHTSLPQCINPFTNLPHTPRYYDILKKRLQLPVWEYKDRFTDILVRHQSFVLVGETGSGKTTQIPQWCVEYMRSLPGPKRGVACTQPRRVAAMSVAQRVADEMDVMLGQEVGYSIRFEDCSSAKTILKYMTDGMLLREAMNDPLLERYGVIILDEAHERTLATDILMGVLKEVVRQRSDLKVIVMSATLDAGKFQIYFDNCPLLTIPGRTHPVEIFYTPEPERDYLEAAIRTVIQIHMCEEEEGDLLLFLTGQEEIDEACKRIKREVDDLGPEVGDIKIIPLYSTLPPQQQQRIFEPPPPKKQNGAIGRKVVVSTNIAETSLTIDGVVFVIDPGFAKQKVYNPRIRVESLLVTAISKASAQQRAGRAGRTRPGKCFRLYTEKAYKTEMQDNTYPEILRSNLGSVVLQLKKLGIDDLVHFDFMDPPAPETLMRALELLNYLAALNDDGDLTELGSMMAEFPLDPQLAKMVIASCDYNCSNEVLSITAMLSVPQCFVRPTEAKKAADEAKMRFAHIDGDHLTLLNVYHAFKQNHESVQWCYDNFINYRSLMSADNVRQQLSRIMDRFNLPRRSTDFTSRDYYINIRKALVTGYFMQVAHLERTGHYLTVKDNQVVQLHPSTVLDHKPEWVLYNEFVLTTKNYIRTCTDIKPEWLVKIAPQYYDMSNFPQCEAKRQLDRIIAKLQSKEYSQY
UniProt O00151, sequence (O00151 whole entry): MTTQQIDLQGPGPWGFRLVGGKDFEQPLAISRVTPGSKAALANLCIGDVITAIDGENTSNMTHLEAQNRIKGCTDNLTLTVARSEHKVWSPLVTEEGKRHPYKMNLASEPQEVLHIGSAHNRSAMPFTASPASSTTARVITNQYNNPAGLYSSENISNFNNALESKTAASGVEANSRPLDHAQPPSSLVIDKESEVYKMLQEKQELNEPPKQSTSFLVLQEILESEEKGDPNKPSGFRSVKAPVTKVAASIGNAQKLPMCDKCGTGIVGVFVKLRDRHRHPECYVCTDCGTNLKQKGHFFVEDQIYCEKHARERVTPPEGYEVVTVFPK
UniProt Q8WV99, sequence (Q8WV99 whole entry, one chain of several): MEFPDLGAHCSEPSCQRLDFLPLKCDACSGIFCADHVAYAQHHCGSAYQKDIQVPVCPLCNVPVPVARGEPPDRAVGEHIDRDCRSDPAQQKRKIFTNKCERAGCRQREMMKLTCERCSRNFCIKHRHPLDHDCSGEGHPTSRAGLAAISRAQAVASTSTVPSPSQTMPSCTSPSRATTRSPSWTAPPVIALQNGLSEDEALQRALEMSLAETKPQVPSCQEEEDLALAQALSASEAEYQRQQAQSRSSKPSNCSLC
UniProt Q9H173, sequence (Q9H173 whole entry, one chain of several): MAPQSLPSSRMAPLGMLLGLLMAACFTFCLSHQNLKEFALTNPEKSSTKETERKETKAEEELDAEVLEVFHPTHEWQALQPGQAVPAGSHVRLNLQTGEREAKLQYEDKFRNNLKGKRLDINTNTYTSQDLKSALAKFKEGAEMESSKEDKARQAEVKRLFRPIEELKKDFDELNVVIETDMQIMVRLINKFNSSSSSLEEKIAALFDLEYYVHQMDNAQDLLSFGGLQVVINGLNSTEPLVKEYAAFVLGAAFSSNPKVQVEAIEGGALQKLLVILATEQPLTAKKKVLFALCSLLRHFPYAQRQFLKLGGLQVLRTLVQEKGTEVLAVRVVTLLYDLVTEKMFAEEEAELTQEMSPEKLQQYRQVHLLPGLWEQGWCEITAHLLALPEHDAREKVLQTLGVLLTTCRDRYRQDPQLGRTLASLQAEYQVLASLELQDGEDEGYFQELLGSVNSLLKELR

Target	NP40-soluble protein abundance (concentration: 1mM)	NP40-soluble protein abundance (concentration: 2mM)	NP40-soluble protein abundance (concentration: 4mM)	NP40-soluble protein abundance (concentration: 6mM)	NP40-soluble protein abundance (concentration: 8mM)	NP40-soluble protein abundance (concentration: 10mM)
J3KP06|Q8WWI1|Q8WWI1-2|Q8WWI1-3|Q8WWI1-4 (UniProt Q8WWI1)	1.31 ± 0.026	1.41 ± 0.07	1.57 ± 0.067	1.65 ± 0.07	1.77 ± 0.057	1.96 ± 0.042
K7EK70|Q49A26 (UniProt Q49A26)	1.18 ± 0.095	1.25 ± 0.1	1.38 ± 0.1	1.45 ± 0.083	1.57 ± 0.16	1.76 ± 0.081
K7EIY6|Q9BV68-2 (UniProt Q9BV68)	1 ± 0.15	0.967 ± 0.095	0.991 ± 0.11	1 ± 0.1	0.969 ± 0.034	0.92 ± 0.11
C9J0K6|P30626|P30626-2|P30626-3 (UniProt P30626)	0.887 ± 0.066	0.921 ± 0.078	0.892 ± 0.039	0.911 ± 0.072	0.896 ± 0.011	0.811 ± 0.12
G5E9V5|G5E9W7|P82650 (UniProt P82650)	1.01 ± 0.046	0.938 ± 0.079	0.892 ± 0.083	0.907 ± 0.18	0.88 ± 0.11	0.867 ± 0.1
E9PLK3|P55786 (UniProt P55786)	1.02 ± 0.12	0.997 ± 0.09	0.976 ± 0.065	0.927 ± 0.13	0.999 ± 0.073	0.974 ± 0.057
H0YNP8|Q99081-3|Q99081 (UniProt Q99081)	0.923 ± 0.056	0.935 ± 0.039	0.915 ± 0.041	0.938 ± 0.027	0.916 ± 0.018	0.921 ± 0.046
E9PEB9|Q03001|Q03001-3 (UniProt Q03001)	0.92 ± 0.1	0.924 ± 0.041	0.942 ± 0.081	0.959 ± 0.15	0.899 ± 0.09	0.968 ± 0.056
D6REA1|Q9H173|D6RIU8 (UniProt Q9H173)	0.922 ± 0.083	0.938 ± 0.046	0.92 ± 0.083	0.929 ± 0.11	0.917 ± 0.063	0.8663 ± 0.0052
B4DWF2|Q9UKS7|Q9UKS7-2 (UniProt Q9UKS7)	1.02 ± 0.062	1.03 ± 0.072	1.04 ± 0.061	1.11 ± 0.089	1.1 ± 0.061	1.2 ± 0.066
D0EV57|P01889|P10321|P13746-2|P16188|P30493|P30499|P30504|P30505|P30508|P30685|Q29865|Q29963|Q5SRN5|Q6DU44|Q8MH48|A0A140T912|E9PIB1|O19617|Q29940|Q29718 (UniProt Q29718+Q29940+E9PIB1+Q8MH48+Q6DU44+Q5SRN5+D0EV57+P01889+P10321+P30505+P13746+P30499+P16188+P30493+Q29865+P30504+P30508+P30685+O19617+Q29963)	0.961 ± 0.026	0.9786 ± 0.0089	0.9485 ± 0.0059	0.977 ± 0.013	0.949 ± 0.022	0.96 ± 0.015
DHX15 (UniProt O43143)	1.25 ± 0.079	1.24 ± 0.071	1.24 ± 0.079	1.24 ± 0.1	1.33 ± 0.074	1.29 ± 0.044
A0A0A6YYA7|Q12851|Q12851-2 (UniProt Q12851)	1.02 ± 0.026	1 ± 0.044	1.03 ± 0.063	0.994 ± 0.079	0.994 ± 0.026	0.998 ± 0.027
K7ES61|Q9BYD3 (UniProt Q9BYD3)	1.02 ± 0.079	0.942 ± 0.099	0.907 ± 0.091	0.827 ± 0.14	0.892 ± 0.19	0.895 ± 0.17
B1AK44|Q9UI95 (UniProt Q9UI95)	0.999 ± 0.022	0.937 ± 0.037	0.978 ± 0.024	1.01 ± 0.087	1.05 ± 0.086	0.993 ± 0.059
UniProt O14524	0.824 ± 0.11	0.887 ± 0.1	0.841 ± 0.017	0.899 ± 0.066	0.872 ± 0.029	0.896 ± 0.036
C9JLB7|Q96HP4 (UniProt Q96HP4)	1.09 ± 0.083	1.1 ± 0.1	1.06 ± 0.075	1.12 ± 0.17	1.17 ± 0.14	1.05 ± 0.042
C9J381|P20839|P20839-2|P20839-3|P20839-4|P20839-5|P20839-6|P20839-7 (UniProt P20839)	0.999 ± 0.049	0.9672 ± 0.0062	0.933 ± 0.018	0.695 ± 0.051	0.61 ± 0.018	0.581 ± 0.033
M0R042|P04350 (UniProt P04350)	1.01 ± 0.089	0.962 ± 0.037	1.02 ± 0.034	0.934 ± 0.058	1.02 ± 0.018	0.955 ± 0.071
H3BSH7|Q969X6|Q969X6-3 (UniProt Q969X6)	1.1 ± 0.14	1.21 ± 0.03	1.26 ± 0.058	1.425 ± 0.0083	1.46 ± 0.084	1.78 ± 0.047
PDLIM1 (UniProt O00151)	0.963 ± 0.054	0.958 ± 0.031	0.944 ± 0.041	0.971 ± 0.016	0.939 ± 0.035	0.919 ± 0.036
J3KPP4|O95232 (UniProt O95232)	2.04 ± 0.11	2.06 ± 0.14	2.12 ± 0.1	2.32 ± 0.14	2.27 ± 0.13	2.32 ± 0.18
DNAJC13 (UniProt O75165)	1.15 ± 0.024	1.29 ± 0.095	1.3 ± 0.043	1.35 ± 0.12	1.68 ± 0.12	1.73 ± 0.22
A8MXP9|P43243|P43243-2 (UniProt P43243)	1.02 ± 0.042	1.03 ± 0.038	1 ± 0.026	1.05 ± 0.039	1 ± 0.029	1.03 ± 0.015
A0A087WYN9|Q7Z478 (UniProt Q7Z478)	2.24 ± 0.062	2.31 ± 0.051	2.45 ± 0.092	2.57 ± 0.045	2.68 ± 0.07	2.74 ± 0.062
B1AKN5|B1AKN7|B1AKN8|Q12857|Q12857-3|Q12857-4|B1AKN6|S4R3K4|Q12857-2 (UniProt Q12857)	1.22 ± 0.072	1.08 ± 0.11	1.12 ± 0.081	1.21 ± 0.13	0.995 ± 0.072	1.13 ± 0.033
B4DEN4|E7EV05|E9PFU9|Q8WV99|Q8WV99-2 (UniProt Q8WV99)	0.955 ± 0.084	0.953 ± 0.046	0.943 ± 0.059	0.958 ± 0.066	0.91 ± 0.037	0.902 ± 0.062

Reference: the supplement of paper PMC6411743
